{
  "source": "PubChem BioAssay (Tox21)",
  "note": "Where “and” joins values, the source holds several entries; their conditions need not be identical. Equal values may be shown once. Results filed as inconclusive are left out. A number with no mark means an inactive call. Calls of active or inactive are those of the source. Calls follow the shape of the dose curve; as a rule, active = well fitted activation curve with a large enough effect in the repeat runs; inconclusive = weak or mixed curves; inactive = flat fitted curve, though single readings scatter. % is scaled to controls: 0 for no effect and ±100 for the full control effect; potency is read from the fitted curve at half-maximal effect.",
  "data": [
    {"assay": "A CellTox Green Cytotoxicity Assay to monitor cytotoxicity in HepG2 cells - 40 hour (AID 1224879); also: nearly all actives have a fitted effect of over 40% in size", "conditions": "CellTox Green fluorescence; series mostly up to 76.8 µM; cytotoxicity increase: at the top concentration", "source_text": "National Center for Advancing Translational Sciences [NCATS]\nNIH Chemical Genomics Center [NCGC]\nU.S. Environmental Protection Agency [EPA]\nNational Institutes of Environmental Health Sciences [NIEHS]\nNational Toxicology Program [NTP]\nCell-based models are critical for drug discovery. Determining the natural cytotoxic effects resulting from test compounds is an essential research activity. A CellTox Green Cytotoxicity Assay to monitor cytotoxicity in real time of continues cell culture during 40 hours of the compound treatment was used to screen Tox21 10K library compounds in HepG2 cells. CellTox Green Cytotoxicity Assay is a nonlytic, homogeneous, biofluorescent method to measure cytotoxicity in cell culture after experimental manipulation. The assay system uses a proprietary asymmetric cyanine dye that is excluded from viable cells but preferentially stains the dead cell's DNA. […] Viable cells produce no appreciable increases in fluorescence. Therefore, the fluorescence signal produced by the binding interaction with dead cell DNA is proportional to cytotoxicity.\nThe mixture of HepG2 cell suspension and reagents were dispensed at 600cells/6 ul/well in 1536-well tissue culture treated black solid bottom plates using a Multidrop dispenser. After the assay plates were incubated at a 37 C/5% CO2 incubator for 5 hours, 23 nL of compounds dissolved in DMSO, positive and negative controls was transferred to the assay plate by a pintool work station. The plates were incubated at 37 C for 40 hours. The fluorescence intensity were measured at 0h, 8h, 16h, 24h, 32h and 40h time points using ViewLux plate reader during compound treatment.", "values": [
      {"compound": "CCOC(=O)c1cn2nc(OP(=S)(OCC)OCC)cc2nc1C", "cytotoxicity increase": "-2.89%"},
      {"compound": "Clc1ccc2ccccc2c1", "cytotoxicity increase": "0.711%"},
      {"compound": "C[C@]12CC[C@H]3[C@@H](CCC4=CC(=O)CC[C@@H]43)[C@@H]1CC[C@@H]2OC(=O)CCc1ccccc1", "cytotoxicity increase": "8.75% [at 35.3 µM]"},
      {"compound": "O=C(O)C(O)C(O)C(=O)O", "note": "(stereo not given)", "cytotoxicity increase": "0.505%"},
      {"compound": "COc1ccc2c(c1OC)C(=O)O[C@H]2[C@@H]1c2cc3c(cc2CCN1C)OCO3", "cytotoxicity increase": "-22.6% [at 35.3 µM]"},
      {"compound": "O=C(N/N=C/c1ccc([N+](=O)[O-])o1)c1cc([N+](=O)[O-])cc([N+](=O)[O-])c1O", "cytotoxicity increase": "-18.9% [at 35.3 µM]"},
      {"compound": "Cc1ccc2c(C)cccc2c1", "cytotoxicity increase": "-3.21%"},
      {"compound": "CCCC(C)(COC(N)=O)COC(=O)NC(C)C", "note": "(stereo not given)", "Potency": "inactive"},
      {"compound": "CCCC[P+](CC)(CCCC)CCCC", "note": "(tested in a mixture with another compound)", "cytotoxicity increase": "1.12%"},
      {"compound": "O=S(=O)(c1ccccc1)c1ccccc1", "cytotoxicity increase": "-5.42%"},
      {"compound": "COC(=O)Cc1ccccc1", "cytotoxicity increase": "-4.43%"},
      {"compound": "c1ccc2c(c1)-c1cccc3cccc-2c13", "Potency": "inactive"},
      {"compound": "CCOC(C(=O)OCCN(C)C)(c1ccccc1)c1ccccc1", "cytotoxicity increase": "2.76% [at 35.3 µM]"},
      {"compound": "CC(C)(C)CC(C)(C)c1ccc(O)cc1", "Potency": "17.4 µM (active) and 15.1 µM (active)"},
      {"compound": "[Cl-].[Cl-].[Hg+2]", "Potency": "24.4 µM (active) and 2.45 µM (active)"},
      {"compound": "O=C(O)COc1cc(Cl)c(Cl)cc1Cl", "Potency": "inactive"},
      {"compound": "O=C(NCNC(=O)NC1C(=O)NC(=O)N1CO)NC1C(=O)NC(=O)N1CO", "note": "(stereo not given)", "cytotoxicity increase": "-10.7%"},
      {"compound": "O=C1c2ccccc2C(=O)N1SC(Cl)(Cl)Cl", "Potency": "21.6 µM (active) and 12.3 µM (active)"},
      {"compound": "COC1=CC(=O)O[C@@H](/C=C/c2ccc3c(c2)OCO3)C1", "cytotoxicity increase": "17.1%"},
      {"compound": "C=CCN1C[C@H](C)N([C@H](c2ccc(C(=O)N(CC)CC)cc2)c2cccc(OC)c2)C[C@H]1C", "Potency": "21.3 µM (active)"},
      {"compound": "CCOC(=O)C1OC1(C)c1ccccc1", "note": "(stereo not given)", "Potency": "inactive"},
      {"compound": "Cc1cccc(C)c1NC1=NCCCS1", "cytotoxicity increase": "-9.46% [at 35.3 µM]"},
      {"compound": "CCCC[N+](CCCC)(CCCC)CCCC", "cytotoxicity increase": "-3.91%"},
      {"compound": "Cc1cnc(C2=NC(C)(C(C)C)C(=O)N2)c(C(=O)O)c1", "note": "(stereo not given)", "cytotoxicity increase": "-4.56%"},
      {"compound": "O=P(OCC(Br)CBr)(OCC(Br)CBr)OCC(Br)CBr", "note": "(stereo not given)", "Potency": "inactive"},
      {"compound": "NCCc1cc(O)c(O)cc1O", "cytotoxicity increase": "-4.21% [at 35.3 µM]"},
      {"compound": "CC(C)(C)N(NC(=O)c1ccc(Cl)cc1)C(=O)c1ccccc1", "cytotoxicity increase": "2.77%"},
      {"compound": "CCC(C)(C)c1ccc(O)c(C(C)(C)CC)c1", "Potency": "38.5 µM (active)"},
      {"compound": "CC1(C)[C@H](C(=O)O[C@H](C#N)c2cccc(Oc3ccccc3)c2)[C@@H]1C=C(Br)Br", "Potency": "inactive"},
      {"compound": "Nc1ccc2c(c1)Cc1ccccc1-2", "cytotoxicity increase": "-0.143%"},
      {"compound": "OCCSSCCO", "cytotoxicity increase": "13.4%"},
      {"compound": "O=C(O)c1cc(I)cc(I)c1I", "cytotoxicity increase": "-13.4%"},
      {"compound": "C=CCOCC1CO1", "note": "(stereo not given)", "cytotoxicity increase": "3.92%"},
      {"compound": "CCC[N+](CCC)(CCC)CCC", "cytotoxicity increase": "-6.72%"},
      {"compound": "C#C[C@]1(O)CC[C@H]2[C@@H]3CCC4=CC(=O)CCC4=C3C=C[C@@]21CC", "cytotoxicity increase": "59.2% [at 35.3 µM]"},
      {"compound": "COP(=O)(OC)OC(Br)C(Cl)(Cl)Br", "note": "(stereo not given)", "cytotoxicity increase": "20.4%"},
      {"compound": "O=C(CCl)CCl", "Potency": "25.5 µM (active)"},
      {"compound": "O=C(Cc1ccccc1)c1ccccc1", "cytotoxicity increase": "1.22%"},
      {"compound": "Clc1ccccc1", "cytotoxicity increase": "0.28%"},
      {"compound": "Cc1nc2ccccc2c(=O)n1-c1ccccc1Cl", "cytotoxicity increase": "-0.986%"}
    ]}
  ]
}
